# Results: PubChem BioAssay AID2796 (The Scripps Research Institute Molecular Screening Center, 2010)
# About 8,000 (2.5%) of roughly 320,000 compounds were called active. Many of the other results were omitted from the sample, so actives are more common in it than they were. Unmarked numbers belong to inactive results. Cut-off read from the data, not from the text of the source: active = activation above about 47%; inactive = the rest.
# Target: Aryl hydrocarbon receptor (Homo sapiens) (UniProt P35869)
# Assay: AHR activators, primary screen, cell-based, luminescence, luciferase reporter, human (AID 2796);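 note: 0% = vehicle wells and 100% = reference agonist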
# Settings: AHR-responsive luciferase reporter cells, at 5 µM, stronger effect = higher value
# Aryl hydrocarbon receptor (Homo sapiens), sequence (P35869 whole entry, looked up): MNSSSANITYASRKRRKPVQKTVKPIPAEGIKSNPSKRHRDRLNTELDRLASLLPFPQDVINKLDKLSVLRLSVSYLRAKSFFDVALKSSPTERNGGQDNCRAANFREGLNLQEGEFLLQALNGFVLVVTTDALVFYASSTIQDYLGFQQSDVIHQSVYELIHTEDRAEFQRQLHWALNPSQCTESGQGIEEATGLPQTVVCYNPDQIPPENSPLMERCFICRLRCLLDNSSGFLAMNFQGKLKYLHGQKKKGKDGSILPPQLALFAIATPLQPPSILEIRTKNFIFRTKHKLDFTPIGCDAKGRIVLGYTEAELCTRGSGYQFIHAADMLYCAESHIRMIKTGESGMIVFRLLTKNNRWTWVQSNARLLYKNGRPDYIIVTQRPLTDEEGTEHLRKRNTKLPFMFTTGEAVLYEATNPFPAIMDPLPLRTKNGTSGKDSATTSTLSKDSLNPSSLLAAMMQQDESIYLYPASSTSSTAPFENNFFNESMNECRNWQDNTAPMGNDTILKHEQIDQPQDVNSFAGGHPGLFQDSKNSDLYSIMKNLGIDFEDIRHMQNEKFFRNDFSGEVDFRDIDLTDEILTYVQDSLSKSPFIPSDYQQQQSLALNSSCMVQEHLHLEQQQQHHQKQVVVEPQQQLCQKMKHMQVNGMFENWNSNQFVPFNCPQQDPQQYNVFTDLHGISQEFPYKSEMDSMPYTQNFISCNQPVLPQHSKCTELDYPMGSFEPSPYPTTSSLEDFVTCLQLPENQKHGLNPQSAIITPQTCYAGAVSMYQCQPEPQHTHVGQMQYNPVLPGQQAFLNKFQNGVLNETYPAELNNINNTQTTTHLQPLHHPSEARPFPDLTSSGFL
row,Compound,activation
1,O=C(Nc1sc2c(c1C(=O)O)CCC2)c1ccccc1F,13.6%
2,COc1ccccc1C1=CC(=O)CCC1,0.36%
3,COc1ccccc1CN1CC(C(=O)NCCc2cn[nH]c2)CCC1=O (stereo unspecified),2.31%
4,COc1cc(C(=O)NCc2nnc(SCC(=O)Nc3nc4ccc(C)cc4s3)o2)cc(OC)c1OC,-5.66%
5,O=C(c1ccc(F)cc1)N1CCC(n2nnc3ccccc32)CC1,-1.01%
6,COCc1cc(C)nc(Nc2cc(C)ccc2C)c1C#N,52.2% (active)
7,Cc1nc(-c2ccc(Cl)cc2)sc1C(=O)NN,10.3%
8,O=C1c2ccccc2C2=Nc3ccccc3SC(c3ccccc3F)C12 (stereo unspecified),74.3% (active)
9,O=C(Nc1ncc([N+](=O)[O-])s1)C1COc2ccccc2O1 (stereo unspecified),6.36%
10,CC1Cc2ccccc2N1C(=O)CSc1nnc(-c2ccc(S(=O)(=O)N3CCCC3)cc2)n1C (stereo unspecified),1.18%
11,CCCN(CCc1ccccc1)C1CCc2c(O)cccc2C1 (stereo unspecified),3.78%
12,O=C(COc1ccc([N+](=O)[O-])cc1)Nc1cccc(C(=O)Nc2ccccc2C(=O)O)c1,-3.04%
13,O=S(=O)(NCCSc1ccccn1)c1ccc(Cl)cc1,0.03%
14,COc1cnc(SCc2ccc(Cl)c(Cl)c2)nc1Cl,-1.43%
15,CCc1cc2c(=O)c(-c3ccon3)c(N)oc2cc1OC,59.6% (active)
16,Cn1nc(-c2ccccc2)c(-c2nc(-c3ccc(Cl)cc3)no2)c1Cl,-1.35%
17,COc1ccc(C)cc1NC(=O)c1ccc(-c2ccc(C(C)=O)cc2)o1,40.5%
18,Cc1nn(-c2ccccc2)c(C)c1/C=N/NC(=O)CSc1nc2ccccc2c(=O)n1-c1ccccc1,1.64%
19,COC(=O)c1ccc(/C=N/N2C(C)CCCC2C)cc1 (stereo unspecified),-0.9%
20,COc1ccc(NC(=O)c2oc3ccc(S(=O)(=O)N4CCOCC4)cc3c2C)cc1,10.4%
21,CCOc1ccccc1NC(=O)Nc1cc(OC)ccc1OC,71% (active)
22,COc1ccccc1-c1sc2ccccc2c1-c1ccc(C(C)=O)cc1,42.1%
23,O=C(NCc1ccc2c(c1)OCO2)c1c(-c2ccsc2)sc2ccccc12,44.7%
24,CC1CCN(C(=O)C2CCN(S(=O)(=O)N3CCC4(CC3)OCCO4)CC2)CC1,0.37%

row,Compound,activation
1,Cc1occc1C(=O)Nc1cccc(S(=O)(=O)N2CCOCC2)c1,3.12%
2,COc1ccc2sc(-c3ccc(N(C)C)cc3)c(C#CCO)c2c1,64.8% (active)
3,Cc1csc(=Nc2ccccc2)n1CCO,4.51%
4,Oc1ccc(C2Nc3cccc4cccc(c34)N2)cc1,9.92%
5,CC(=O)N[C@@H](C)C(=O)N1CCC(n2nccc2NC(=O)CCCc2ccccc2)CC1,1.83%
6,COc1ccc(/C=C(\C#N)c2c[nH]c3ccccc23)cc1,53.6% (active)
7,CCOc1ccccc1NC(=O)COc1ccc(S(=O)(=O)N2CCCC2)cc1,7.9%
8,Cc1ccc2c(CC(=O)NCc3cccs3)coc2c1,8.24%
9,COc1ccc2c(c1OC)C(=O)OC2Nc1nc(-c2ccccc2)cs1 (stereo unspecified),-5.46%
10,Cc1ccc2nc(SCc3cn4c(C)cc(C)nc4n3)[nH]c2c1,62.1% (active)
11,COc1ccc(OC)c(N=Cc2c(O)[nH]c3ccccc23)c1,54.3% (active)
12,CC(C)C(C(=O)NC1CCCCC1)N(CC1CCCO1)C(=O)CNS(=O)(=O)c1ccc(F)cc1 (stereo unspecified),-1.33%
13,COc1ccc(C(C(=O)NCc2ccccc2)N(Cc2cccs2)C(=O)c2cnccn2)cc1 (stereo unspecified),-1.35%
14,O=C1C(=O)N(c2ccccc2)c2ccccc21,0.42%
15,Nc1ccccc1/C=N\N=C/c1ccccc1N,38.4%
16,Nc1c(N(CCO)C(=O)C2CCCCC2)c(=O)[nH]c(=O)n1Cc1ccccc1,0.25%
17,CCOC(=O)CCc1c(C)c(C#N)c2[nH]c3ccccc3n2c1=O,4.77%
18,COc1ccc2nc(NC(=O)NC3CCCCC3)sc2c1,5.23%
19,O=C(N/N=C/c1ccco1)c1ccc(C(=O)N/N=C/c2ccco2)o1,86% (active)
20,Cc1sc2ncnc(Sc3nc4ccccc4s3)c2c1C,47.2% (active)
21,Cc1ccc(NC(=O)c2cc(-c3ccccc3O)n[nH]2)cc1C,-2.85%
22,CCCc1cc(=O)oc2c(C)c(OCC(=O)N3CCC(C(=O)O)CC3)ccc12,0.65%
23,Cc1cccc(N=C2SC(C)CN2C(=O)CN2C(=O)NC3(CCCC3)C2=O)c1 (stereo unspecified),2.39%
24,CO/N=C/c1ccc(N2CCN(C(=O)c3cccc(Cl)c3)CC2)c([N+](=O)[O-])c1,-0.18%

row,Compound,activation
1,O=c1[nH]c(/C=C/c2cccc(Br)c2)nc2ccccc12,22.6%
2,Cc1cc(/C=C2/NC(=O)NC2=O)c(C)n1-c1cccnc1,26.3%
3,O=C(c1snnc1-c1ccccc1)N1CCOCC1,2.54%
4,CC(C)C(=O)Nc1ccc2c(c1)oc1ccccc12,60.8% (active)
5,COc1ccc2ccccc2c1/C=N/NC(=O)c1cc(C)[nH]n1,39%
6,Brc1ccccc1C1N=C(c2ccccc2)NO1 (stereo unspecified),50.1% (active)
7,CC(C)(C)C(=O)Cn1c(NCCO)nc2ccccc21,-1.23%
8,Cc1cccc(NS(=O)(=O)c2ccc([N+](=O)[O-])cc2)n1,1.34%
9,Cc1cccc(C(=O)OCC(=O)NC(C)C2CC3CCC2C3)c1O (stereo unspecified),-0.37%
10,CCc1ccccc1NC(=S)N(CCN1CCCCCC1)Cc1ccco1,0.79%
11,Nc1nonc1-n1nnc(C(=O)N/N=C/c2c[nH]c3ccccc23)c1-c1ccccc1,15.2%
12,O=C(CCC(=O)c1cccs1)Nc1nc2ccccc2s1,38%
13,CC1C(=O)Nc2ccccc2N1C(=O)c1ccc(F)cc1F (stereo unspecified),3.47%
14,COc1ccc(N(Cc2ccc(N(C)C)cc2)C(=O)c2ccc(S(C)(=O)=O)cc2)cc1,-2.92%
15,Cc1ccc(SC(CC(=O)c2ccc(C(C)(C)C)cc2)C(=O)O)cc1 (stereo unspecified),-1.16%
16,COc1ccc(OC)c(/C=N/NC(=O)c2ccc[n+](CC(=O)c3ccccc3)c2)c1,12.9%
17,OCCCNc1nccc(-c2cc(Nc3cccc(Cl)c3)ncn2)n1,-11.1%
18,O=C(O)c1ccccc1C(=O)Nc1nc(-c2ccccc2)cs1,1.84%
19,COc1ccc(NC(=O)C(CC(C)C)NS(=O)(=O)c2ccc3c(c2)CCN3C(C)=O)cc1OC (stereo unspecified),1.37%
20,O=C(Nc1cccc(S(=O)(=O)N2CCCCC2)c1)c1ccc2c(c1)OCO2,56% (active)
21,O=C(Nc1ccc(OC(F)(F)F)cc1)c1ccc2c(c1)no[n+]2[O-],93.6% (active)
22,Cc1ccc(C2CCN(C(=S)Nc3cccc(Cl)c3)C2)cc1 (stereo unspecified),0.22%
23,COC(=O)c1ccccc1NC(=O)CSc1nnnn1C,3.56%
24,CCNC(=S)N1CCC(c2nc3cc(C)c(C)cc3[nH]2)CC1,84.9% (active)

row,Compound,activation
1,Cc1c([N+](=O)[O-])c(N)nn1C,2.61%
2,O=C1/C(=C\Nc2ccccc2)CCN1c1ncccn1,66.5% (active)
3,O=C(Cc1cccs1)Nc1ccc([N+](=O)[O-])cc1,0.97%
4,CCCC(=O)N=c1sc2cccc(F)c2n1C,5.82%
5,COc1ccccc1Nc1ncnc2c1oc1ccccc12,86.1% (active)
6,CCOC(=O)c1c(C)n(C)c2ccc(OC)c(NC(=O)CN3CCC4(CC3)OCCO4)c12,0.77%
7,Cc1ccccc1CN1CCC(C(=O)Nc2ccc(Oc3cccnc3)cc2)CC1,1.47%
8,Cc1ccc(C(=O)Cc2nnc(C)s2)cc1,-0.8%
9,COc1ccc(/C=C(\NC(=O)c2ccc(OC)c(OC)c2)C(=O)NCCc2c[nH]c3ccccc23)cc1,13.8%
10,CC(C)[C@H](NC(=O)N1c2ccccc2NC(=O)[C@@H]1C(C)C)C(=O)N[C@H](C(=O)O)c1ccccc1,0.48%
11,CN1C(=O)/C(=C\c2cc(Br)cs2)c2ccccc21,62.1% (active)
12,O=C(OCC(=O)N1CCCC1)c1ccc(Cl)nc1,-1.12%
13,Cc1ccc(NC(=O)C2CCC(C(C)(C)C)CC2)cc1S(=O)(=O)N1CCOCC1 (stereo unspecified),1.24%
14,COc1cc(NC(=O)COC(=O)CSc2ccc3ccccc3c2)c(C)cc1[N+](=O)[O-],60% (active)
15,CC(=O)NCC(=O)N(C)C(C(=O)Nc1ccc2c(c1)OCCO2)c1ccccc1 (stereo unspecified),15%
16,NC(=O)N/N=C\c1cccs1,-0.87%
17,CC1CN(CC(=O)NC(C)c2ccccc2)CC(C)O1 (stereo unspecified),-1.1%
18,CC(NC(=O)c1cc(=O)[nH]c2ccccc12)c1ccc(F)cc1F (stereo unspecified),-1.44%
19,Cc1ccc(C(=O)Nc2nc3ccc(Cl)cc3s2)o1,-2.1%
20,Cc1noc(C)c1S(=O)(=O)N(C)C[C@H]1Oc2c(NC(=O)Nc3ccc4c(c3)OCO4)cccc2C(=O)N([C@H](C)CO)C[C@@H]1C,0.19%
21,O=C(CSc1nn(-c2ccc(F)cc2)c(=S)s1)NC1CCS(=O)(=O)C1 (stereo unspecified),3.28%
22,CC(NC(=O)CN1CCN(Cc2ccc(Cl)cc2)C1=O)c1ccc2c(c1)OCCO2 (stereo unspecified),0.39%
23,CCOC(=O)C1CCN(Cc2nnc(-c3cccc(Br)c3)o2)CC1,1.14%
24,CCOC(=O)CNC(=O)N1c2ccccc2Sc2ccccc21,-1.17%
